Source: PubChem BioAssay AID435001 (Southern Research Specialized Biocontainment Screening …, 2010)

Target: Large T antigen (Simian virus 40) (UniProt P03070)
Test: large T antigen ATP hydrolysis inhibition – biochemical, ADP-Hunter, purified TAg, synthesized compounds (AID 435001)
Details: purified TAg ATPase, ADP-Hunter fluorescence; series mostly up to 100 µM; inhibition: at the top concentration; call rule not given here

Chain of Large T antigen (Simian virus 40) (P03070 whole entry, looked up): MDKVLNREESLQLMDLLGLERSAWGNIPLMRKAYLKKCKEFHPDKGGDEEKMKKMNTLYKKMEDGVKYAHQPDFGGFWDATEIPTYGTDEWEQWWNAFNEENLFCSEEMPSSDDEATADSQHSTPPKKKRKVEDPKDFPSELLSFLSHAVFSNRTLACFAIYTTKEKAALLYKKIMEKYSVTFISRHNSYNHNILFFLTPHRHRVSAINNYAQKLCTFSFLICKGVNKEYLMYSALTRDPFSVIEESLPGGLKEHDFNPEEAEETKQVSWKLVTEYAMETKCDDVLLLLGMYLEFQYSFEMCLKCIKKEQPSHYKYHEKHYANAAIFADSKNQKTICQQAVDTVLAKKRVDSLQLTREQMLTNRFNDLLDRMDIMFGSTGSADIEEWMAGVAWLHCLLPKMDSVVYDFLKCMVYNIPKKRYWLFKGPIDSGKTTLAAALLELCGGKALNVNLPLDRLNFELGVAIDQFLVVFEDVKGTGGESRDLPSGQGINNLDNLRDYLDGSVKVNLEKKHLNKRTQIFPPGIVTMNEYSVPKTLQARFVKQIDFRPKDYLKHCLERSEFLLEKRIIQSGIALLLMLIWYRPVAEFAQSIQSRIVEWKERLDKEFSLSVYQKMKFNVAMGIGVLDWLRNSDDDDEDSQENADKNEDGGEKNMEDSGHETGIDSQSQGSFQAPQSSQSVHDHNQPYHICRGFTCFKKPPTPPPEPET

inhibition, inactive:
COc1ccc(C2(c3ccc(OC)cc3)CC2)cc1 -7.64%
C=C(c1ccc(OC)cc1)c1ccc(OC)cc1 -6.97%
COc1ccc(C(C)(C)c2ccc(OC)cc2)cc1 -5.01%
COc1ccc(C(C)(O)c2ccc(OC)cc2)cc1 -10.5%
